# Only some compounds are listed: those with a hit (about 1.6% of all), similar ones and a draw of the others.
# HTR5A ag: HTR5A agonists in luminescence cell assay, primary screen, counter-screen for OPRM1-OPRD1 heterodimer agonist project, full-deck HTS; AID 504692, 2011; 5-hydroxytryptamine receptor 5A (Homo sapiens), P47898; actives 0.61% (n = 340,000); activation, % at 9.3 µM; cell-based; in the data active = activation mostly above about 9.5%, no sharp cut-off; inactive = mostly below about 7.6%;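 note: 0% = cells with vehicle only and 100% = reference agonist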
# m5-HT2A agonist: mouse Htr2a agonists via beta-arrestin recruitment, primary screen, cell-based, luminescence; actives 0.66% (n = 360,000); 5-hydroxytryptamine receptor 2A (Mus musculus), P35363; CHO-K1 mHTR2A beta-arrestin complementation; percent of 30 µM serotonin response; AID 624169, 2012; activation, % at 7.6 µM;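 active = activation above a run cutoff, the mean activation of all tested compounds plus 3 SD, cut at about 14% in these data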;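 note: 0% = plate median of compound wells and 100% = 30 µM serotonin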
# MOR-DOR ag: agonists of OPRM1-OPRD1 heterodimerization, primary screen, cell-based, luminescence; Mu-type opioid receptor (Homo sapiens) + Delta-type opioid receptor (Homo sapiens), …; cells; activation, % at 9.3 µM; actives 0.3% (n = 340,000); in the data active = activation above about 18%;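 note: 0% = vehicle-treated cells and 100% = reference agonist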
# MOR-DOR inv ag: inverse agonists of MOR-DOR heterodimerization, primary screen, cell-based, luminescence. Mu-type opioid receptor (Homo sapiens) + Delta-type opioid receptor (Homo sapiens), …. cell-based MOR-DOR heterodimer luminescence, inverse agonism. inhibition, % at 9.3 µM. actives 0.21% (n = 340,000); in the data active = inhibition above about 22%, passing the limit was not always enough;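 note: 0% = cells with DMSO and 100% = wells without cells with DMSO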
# HTR5A inv ag: HTR5A inverse agonists in luminescence cell assay, primary screen, counter-screen for OPRM1-OPRD1 heterodimer inverse agonist project, full-deck HTS; 5-hydroxytryptamine receptor 5A (Homo sapiens), P47898; HTR5A cell line, inverse agonism; inhibition, % at 9.3 µM; actives 0.083% (n = 340,000); AID 504634, 2011; in the data active = inhibition mostly above about 23%, no sharp cut-off; inactive = mostly below about 18%;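 note: 0% = cells with DMSO and 100% = no-cell wells with DMSO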
# MOR ag counter: OPRM1 agonists via beta-arrestin recruitment, confirmation, counter-screen for mouse HTR2A agonist project, cell-based, luminescence, single concentration | shares compounds with m5-HT2A agonist | U2OS OPRM1 beta-arrestin PathHunter; DMSO 0%, DAMGO 9.3 µM 100% | activation, % at 9.3 µM | actives 5.3% (n = 2,300) | AID 624380, 2012;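 active = mean activation above the mean of DMSO-only wells plus 3 SD, cut at about 0.5% in these data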
# Target sequence (P35372 whole entry, looked up): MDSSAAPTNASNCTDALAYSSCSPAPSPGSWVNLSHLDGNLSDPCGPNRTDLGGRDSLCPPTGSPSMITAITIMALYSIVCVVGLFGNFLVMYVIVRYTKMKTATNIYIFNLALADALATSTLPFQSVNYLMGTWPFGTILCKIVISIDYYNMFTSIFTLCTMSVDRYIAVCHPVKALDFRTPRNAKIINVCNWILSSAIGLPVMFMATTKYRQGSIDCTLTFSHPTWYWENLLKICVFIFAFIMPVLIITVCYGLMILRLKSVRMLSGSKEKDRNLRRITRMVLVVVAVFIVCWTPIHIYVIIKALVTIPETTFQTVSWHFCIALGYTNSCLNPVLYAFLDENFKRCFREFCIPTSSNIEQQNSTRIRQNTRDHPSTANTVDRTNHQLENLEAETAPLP
# HTR2A ag conf: mouse HTR2A agonists, beta-arrestin recruitment, confirmation, cell-based, luminescence, CHO-K1 PathHunter, triplicate; shares compounds with m5-HT2A agonist; DMSO 0%, 30 µM serotonin 100%; activation, % at 7.6 µM; actives 19% (n = 2,300);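 active = mean activation across triplicates above the hit threshold derived in the original primary screen, cut at about 15% in these data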
# An asterisk follows results filed as active; x = no result given.
SMILES,HTR5A ag,m5-HT2A agonist,MOR-DOR ag,MOR-DOR inv ag,HTR5A inv ag,MOR ag counter,HTR2A ag conf
CC1(C(=O)NS(=O)(=O)c2cccc(C#N)c2)CCN1C(=O)c1cccc2ccccc12 (stereo not drawn),x,6,x,x,x,x,x
COc1cccc2c1cc1c(=O)n(CC(=O)N3CCC(C)CC3)nc(C)n12,-2,17*,0,-1,9,0,57*
O=C(Cc1ccc(Cl)c(Cl)c1)NNC(=S)NCC1CCCO1 (stereo not drawn),-3,2,-5,29,-23,x,x
COc1cccc(CNC(=O)c2nnn(CC(=O)Nc3cccc(C)c3)c2N)c1,0,18*,-3,13,-6,0,-3
CC(=O)Nc1ccc(NC(=O)c2cc([N+](=O)[O-])cc([N+](=O)[O-])c2)cc1,3,1,5,-27,-23,x,x
NS(=O)(=O)c1ccc(-n2nc(C(=O)O)cc2-c2ccc(Cl)cc2)cc1,5,0,0,-1,-12,x,x
Cc1ccc(S(=O)(=O)N2[C@@H](c3ccc(C(C)(C)C)cc3)C(C(=O)O)=CC[C@H]2c2ccc(Cl)cc2)cc1,-2,3,-2,11,7,x,x
CSc1ccc(CN2CCC2(C)C(=O)NC2CCc3ccccc32)cc1 (stereo not drawn),x,-6,x,x,x,x,x
COc1ccc(N=C2C(=Nc3ccc(OC)cc3)N(c3ccc(OC)cc3)C(=S)N2c2ccccc2)cc1,-2,16*,-2,10,5,-1,-3
CCc1cccc(C)c1NC(=O)CC(C)(C)CC(=O)O,-6,18*,0,1,-21,0,-3
O=C(NCc1ccccn1)C(F)(F)C(F)(F)C(=O)NCc1ccccn1,7,15*,-1,6,-20,0,-3
O=C(C[n+]1ccccc1)N1CCCc2ccccc21,-1,20*,-2,11,2,0,2
COc1ccc(S(=O)(=O)N(C)CC(=O)N2CCCCC2)cc1Cl,0,15*,0,2,-6,-1,-1
CCOC(=O)C1CCCN(S(=O)(=O)c2ccc(OC)cc2)C1 (stereo not drawn),2,24*,0,2,19,-1,-3
CCC(C)(C)NC(=O)CN(C(=O)c1csnn1)c1ccccc1-c1ccccc1,0,16*,-2,13,0,-1,-4
O=C1NC[C@H](Cc2ccccc2)N(C[C@H]2CCCN2C[C@H](Cc2ccccc2)N2C[C@H](Cc3ccc(O)cc3)N(CC3CCCCCC3)C(=O)C2=O)C1=O,-1,4,-2,8,3,x,x
COc1ccc2c(c1)CCCC21NC(=O)N(CC(=O)NCc2cccs2)C1=O (stereo not drawn),0,19*,-2,10,1,0,1
CC(C)Cc1cc(C(=O)Nc2sc3c(c2C#N)CCC3)no1,-3,17*,-1,3,8,0,4
CCOC(=O)c1cc2cc(OC)ccc2n1C1CCN(CCc2ccccc2)CC1,x,20*,x,x,x,0,-7
Cc1cc(N2CCN(C(c3ccnc4ccccc34)c3nnnn3-c3c(C)cccc3C)CC2)c2ccccc2n1 (stereo not drawn),x,1,x,x,x,x,x
COc1cc(Nc2ccn3nc(-c4ccc(F)cc4)cc3n2)cc(OC)c1OC,x,-1,x,x,x,x,x
CC(C)COC(=O)N1CCCCC1c1cc(C(=O)Nc2ccc3c(c2)OCO3)no1 (stereo not drawn),x,-1,x,x,x,x,x
CC1(C)CC(=O)C(C(c2ccc3c(c2)OCO3)C2C(=O)CC(C)(C)CC2=O)C(=O)C1,x,-3,x,x,x,x,x
Cc1cc(C=O)c(C)n1-c1ccc(N2CCOCC2)cc1,-9,16*,0,1,22,-1,-2
COc1cc(/C=C/C(=O)OCC(=O)N2CCCc3ccccc32)ccc1O,-1,1,-1,7,6,x,x
SMILES,HTR5A ag,m5-HT2A agonist,MOR-DOR ag,MOR-DOR inv ag,HTR5A inv ag,MOR ag counter,HTR2A ag conf
CN1CCN(c2ncnc3c2ncn3[C@H]2CN(Cc3ccncc3)C[C@@H](CO)O2)CC1,x,15*,x,x,x,x,-6
CCOC(=O)C1(C)CCCN(C(=O)c2cc(OC)c(OC)c(OC)c2)C1 (stereo not drawn),x,0,x,x,x,x,x
CCc1cccc(C)c1NC(=O)CN(C)C1=NS(=O)(=O)c2ccccc21,1,2,-4,18,-2,x,x
Cc1ccc(N(C)S(=O)(=O)c2cccc(C(=O)N3CCN(Cc4ccccc4)CC3)c2)cc1,5,-5,-2,7,-20,x,x
O=C(N/N=C/C=C/c1ccc2c(c1)OCO2)c1ccc([N+](=O)[O-])cc1,-2,3,2,-13,-21,x,x
CCCCn1c(N)c(N(CCC(C)C)C(=O)c2ccc([N+](=O)[O-])s2)c(=O)[nH]c1=O,1,19*,6,-37,-10,0,-4
CCOC(=O)C1=CCN(S(=O)(=O)c2ccccc2Cl)C1c1cccc(C)c1 (stereo not drawn),x,-2,x,x,x,x,x
Cc1ccc(Cl)cc1-n1c(SCC(=O)NCCC2=CCCCC2)nc2n[nH]c(C)c2c1=N,3,-3,2,-10,5,x,x
CC(CN1CCCCC1)OC(=O)/C=C/c1ccccc1 (stereo not drawn),1,17*,0,2,-5,-1,1
Nn1cnc2c(ncn2C2OC(CO)C(O)C2O)c1=O (stereo not drawn),x,0,x,x,x,x,x
CC(C)c1ccc(NC2CCCN(C(=O)c3ccc4nccnc4c3)C2)cc1 (stereo not drawn),1,21*,-1,7,-6,0,-3
C[C@]12c3[nH]c4ccc(Cl)cc4c3CCN1C(=O)[C@@H](CC(=O)NCCC1=CCCCC1)C[C@@H]2C(=O)N1CCOCC1,2,23*,-1,4,-8,-1,-6
CCn1c(/C=C/c2c[nH]c3ccccc23)nc2ccccc2c1=O,-2,2,6,-26,4,x,x
COc1ccc(CC(=O)Nc2cc(C)on2)cc1OC,2,15*,-1,6,-8,-1,-2
CCOc1ccc(S(=O)(=O)NCC2(N3CCCCC3)CCCCC2)cc1,-2,17*,-5,25,13,-1,-1

# Source: PubChem BioAssay
